Bioassay records from PubChem BioAssay.
Lassa entry inh: blocks Lassa virus binding to or entry into cells; Lassa virus pseudotype entry inhibition, cell reporter; Potency, µM (titrated, usually from 37.9 µM), without a hit: top-dose activity change, negative = inhibition, most hits filed as inhibitors; hit rate 1.2% among 300,000; calls by dose curve; tested in HEK293 cells; also: potency is read from the fitted curve at half-maximal effect; nearly all actives have a fitted effect of over 50% in size
HCMV antiviral: inhibitors of human cytomegalovirus | HFF cells, HCMV-luciferase reporter, 72 h; stronger effect = lower value | activity change, negative = inhibition, % at 57.5 µM | hit rate 4.5% among 410,000 | AID 1259415; in the data active = activity change below about -60%; inconclusive = no clear call, values can overlap the other calls; inactive = above about -39%
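Inhibition of viral replication was scored as loss of reporter luminescence in HFFs infected with HCMV-luciferase (MOI 1 PFU/cell) for 72 h; compounds tested at 2 doses, normalized to buffer and Salinomycin controls.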
FMDV antiviral: blocks foot and mouth disease virus; FMDV antiviral cell-based qHTS; Potency, µM (top dose mostly 57.9 µM), for the others: at the top dose activity change, negative = inhibition, most hits filed as inhibitors; hit rate 1.2% among 410,000; AID 1159524; calls by dose curve; tested in HEK293T cells; also: read-out not given here; potency is read from the fitted curve at half-maximal effect; nearly all actives have a fitted effect of over 45% in size
FBPA Giardia inh: blocks Giardia fructose-bisphosphate aldolase activity; A8B2U2; purified Giardia FBPA; Potency, µM (highest dose often 59.6 µM), for inactives: at the top dose activity, negative = inhibition, hits mostly inhibitors; hit rate 0.71% among 290,000; also: potency is read from the fitted curve at half-maximal effect; nearly all actives have a fitted effect of over 55% in size
Target sequence (A8B2U2 whole entry, looked up): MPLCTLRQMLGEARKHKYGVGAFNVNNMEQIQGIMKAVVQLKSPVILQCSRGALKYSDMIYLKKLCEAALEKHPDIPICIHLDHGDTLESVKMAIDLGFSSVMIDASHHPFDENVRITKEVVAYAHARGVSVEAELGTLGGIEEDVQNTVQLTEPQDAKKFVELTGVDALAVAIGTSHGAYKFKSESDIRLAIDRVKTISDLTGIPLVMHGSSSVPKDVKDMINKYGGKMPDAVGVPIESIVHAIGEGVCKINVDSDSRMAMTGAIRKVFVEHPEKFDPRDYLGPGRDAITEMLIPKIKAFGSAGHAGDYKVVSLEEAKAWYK
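Giardia FBPA (40 nM reagent) was preincubated 10 min at RT with compound (up to 57.5 uM final), then substrate plus GAPDH/TPI/NAD/arsenate coupling system with diaphorase/resazurin was added; resorufin fluorescence (525/598 nm) was read after 20 min.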
HCV inhibitor: HCV inhibition; Huh7.5.1 HCVcc-Cre infection, luciferase reporter, 44 h; Potency, µM (titrated, usually from 41.8 µM), for inactives: at the highest dose activity change, negative = inhibition, usual class: inhibitors; hit rate 3.4% among 340,000; AID 651820; also: potency is read from the fitted curve at half-maximal effect
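Seed cells (1,000/well) for 4 h; treat with compound and infect with HCVcc-Cre, moi about 0.5. Incubate 44 h, then detect luciferase activity.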
Marburg entry inh: blocks Marburg virus binding to or entry into cells | hit rate 1.8% among 300,000 | Potency, µM (top dose mostly 37.8 µM), without a hit: at the top dose activity change, negative = inhibition, most hits filed as inhibitors | Marburg virus pseudotyped entry inhibition, cell reporter; calls by dose curve; tested in HEK293 cells; also: potency is read from the fitted curve at half-maximal effect
Active calls of the source: *; [ ] = another dose, or the depositor's remark. A selection: hits, their analogues and other compounds. The true share with any hit is near 8.3%. Unless noted, calls follow the shape of the dose curve; as a rule, active = well fitted curve in the direction sought with a large enough effect; inconclusive = small, poorly fitted or top-dose-only effect, or another doubt; inactive = no such curve, though single readings can be large; an effect the other way counts as inactive or inconclusive. % is scaled to controls: 0 for no effect and ±100 for the full control effect.

`CCN(CCO)c1ccc(N=Nc2cc(C)[nH]n2)cc1` gave Lassa entry inh inconclusive, HCMV antiviral -80*, FMDV antiviral 13µM*, FBPA Giardia inh 1%, HCV inhibitor -4% and Marburg entry inh inconclusive.
Nc1cnn(C2OC(CO)C(O)C2O)c(=O)n1 (centres undefined) was read as Lassa entry inh inconclusive, HCMV antiviral -64*, FMDV antiviral -20%, FBPA Giardia inh 7%, HCV inhibitor 13% and Marburg entry inh inconclusive.
O=C(NC(=S)Nc1cc(-c2nc3ccccc3[nH]2)ccc1Cl)c1ccc2c(c1)OCO2 was read as Lassa entry inh inconclusive, HCMV antiviral -76*, FMDV antiviral inconclusive, FBPA Giardia inh 0%, HCV inhibitor inconclusive and Marburg entry inh -27%.
`O=C(C1CC(=O)N(c2ccc3c(c2)OCCO3)C1)N1CCN(c2ccccc2)CC1` (centres undefined) gave Lassa entry inh -12%, HCMV antiviral -70*, FMDV antiviral inconclusive, FBPA Giardia inh -1%, HCV inhibitor -4% and Marburg entry inh 4%.
For CCCCn1c(NCc2ccccc2NS(=O)(=O)c2ccc(C)cc2)nc2ccccc21 the results were Lassa entry inh inconclusive, HCMV antiviral -23, FMDV antiviral -12%, FBPA Giardia inh -2%, HCV inhibitor inconclusive and Marburg entry inh 11µM*.
Screening Cc1ccc(N(NC(=O)C(O)(c2ccccc2)c2ccccc2)C(=O)CCl)cc1 returned Lassa entry inh inconclusive, HCMV antiviral -99*, FMDV antiviral 8.9µM*, FBPA Giardia inh 2%, HCV inhibitor 3.2µM* and Marburg entry inh 13µM*.
O=C(NC1=C(Nc2ccc(Cl)cc2)C(=O)c2ccccc2C1=O)c1ccccc1 was read as Lassa entry inh inconclusive, HCMV antiviral -65*, FMDV antiviral -17%, FBPA Giardia inh inconclusive, HCV inhibitor inconclusive and Marburg entry inh inconclusive.
`Clc1cccc(Nc2nc(-c3ccncc3)nc3ccccc23)c1` gave Lassa entry inh inconclusive, HCMV antiviral 3, FMDV antiviral -20%, FBPA Giardia inh 4%, HCV inhibitor inconclusive and Marburg entry inh inconclusive.
C=CCc1cc(C(=O)N2CCCCC2)ccc1O was read as Lassa entry inh 16%, HCMV antiviral -71*, FMDV antiviral -20%, FBPA Giardia inh 1%, HCV inhibitor -9% and Marburg entry inh -15%.
Screening COc1ccc(NC(=O)c2cc3nc(-c4ccc(C)c(C)c4)cc(C(F)(F)F)n3n2)cc1 returned Lassa entry inh 16%[46.1 µM], HCMV antiviral 27, FMDV antiviral -21% and Marburg entry inh 1%[46.1 µM].
Screening O=C1C=C(Nc2ccccc2)c2ccccc2C1=O returned Lassa entry inh 7.1µM*, HCMV antiviral -64*, FMDV antiviral inconclusive, FBPA Giardia inh inconclusive, HCV inhibitor 8.9µM* and Marburg entry inh inconclusive.
CCN(CC)c1ccc(S(=O)(=O)N(CC)CC)cc1NC(=O)C1CCCC1 was read as Lassa entry inh 7.9µM*, HCMV antiviral 12, FMDV antiviral -6%, FBPA Giardia inh -1%, HCV inhibitor inconclusive and Marburg entry inh inconclusive.
Screening CCOC(=O)c1c(-c2ccccc2)csc1NC(=O)CSc1nnnn1C returned Lassa entry inh inconclusive, HCMV antiviral -32, FMDV antiviral inconclusive, FBPA Giardia inh -9%, HCV inhibitor 7.1µM* and Marburg entry inh inconclusive.
For COc1ccc(-c2nc(C(=O)Nc3cccc(C(C)=O)c3)nn2-c2ccccc2Cl)cc1 the results were Lassa entry inh -8%[46.1 µM], HCMV antiviral -3, FMDV antiviral -26% and Marburg entry inh inconclusive.
COc1ccc(CCC(=O)NCCS(=O)(=O)N2CCN(c3ccccc3F)CC2)cc1 was read as Lassa entry inh -21%[46.1 µM], HCMV antiviral -13, FMDV antiviral -22%, HCV inhibitor -23% and Marburg entry inh 8%.
For Cc1ccc(NC(=O)c2ccc(N3CCOCC3)c([N+](=O)[O-])c2)cc1S(=O)(=O)N1CCOCC1 the results were Lassa entry inh -2%, HCMV antiviral -98*, FMDV antiviral 13µM*, FBPA Giardia inh -4%, HCV inhibitor 3.5µM* and Marburg entry inh inconclusive.
For C/C(=N\NC(=O)c1ccccc1-n1cccc1)c1ccccn1 the results were HCMV antiviral -99* and FMDV antiviral inconclusive.
Screening CNC(=O)[C@H]1O[C@@H](n2cnc3c(N)ncnc32)[C@H](O)[C@H]1O returned FBPA Giardia inh -2% and Marburg entry inh 35%.
CCOc1ccc(NC(=O)CN2C(=O)CCSc3ccc(S(=O)(=O)N4CCCC4)cc32)cc1 was read as Lassa entry inh 21%[46.1 µM], HCMV antiviral 4, FMDV antiviral inconclusive and HCV inhibitor -28%.
For Cc1ccc(OCC(=O)N2CCC(Cc3ccccc3)CC2)c([N+](=O)[O-])n1 the results were HCMV antiviral -74*, FMDV antiviral -17% and HCV inhibitor -4%.
For COc1ccc(CNC(=O)c2cc3cc4ccc(C)cc4nc3o2)cc1 the results were Lassa entry inh inconclusive, HCMV antiviral -11, FMDV antiviral 19% and Marburg entry inh inconclusive.
`c1ccc2nc(-c3ccc(N4CCOCC4)cc3)ccc2c1` gave Lassa entry inh 3.7µM*, HCMV antiviral -27, FMDV antiviral -1%, FBPA Giardia inh -25%, HCV inhibitor inconclusive and Marburg entry inh 2.3µM*.
Screening O=C(NCC1CCCCC1)c1ccc([N+](=O)[O-])cc1 returned HCMV antiviral 10, FMDV antiviral 6%, FBPA Giardia inh 5% and HCV inhibitor 21%.
Screening COc1cccc(NC(=O)Cn2c(=O)c3cccn3c3ccc(F)cc32)c1 returned Lassa entry inh -1%[46.1 µM], HCMV antiviral -65* and FMDV antiviral 0%.
Nc1nonc1-n1nnc(C(=O)N/N=C/c2ccc3c(c2)OCO3)c1-c1ccccc1 was read as HCMV antiviral -70*, FMDV antiviral 5%, FBPA Giardia inh -2%, HCV inhibitor inconclusive and Marburg entry inh 19%[46.1 µM].
Cc1sc2ncnc(SCC(=O)N3CCC(c4noc5ccc(F)cc45)CC3)c2c1C was read as Lassa entry inh 9%, HCMV antiviral -1, FMDV antiviral -10%, FBPA Giardia inh 3%, HCV inhibitor -7% and Marburg entry inh 30%.
For CC(C)Oc1cccc(C(=O)NC(=S)N2CCN(c3ccc(C(F)(F)F)cc3[N+](=O)[O-])CC2)c1 the results were Lassa entry inh inconclusive, HCMV antiviral -22, FMDV antiviral -29%, FBPA Giardia inh 6%, HCV inhibitor inconclusive and Marburg entry inh inconclusive.
`Cc1cccc(/C=C/c2onc(C)c2[N+](=O)[O-])n1` gave Lassa entry inh -28%, HCMV antiviral -109*, FMDV antiviral 14µM*, HCV inhibitor inconclusive and Marburg entry inh -4%[46.1 µM].
